Source: PubChem BioAssay AID1159580 (chemical genetic matrix, 2015)
The whole screen tested about 5,500 compounds, of which about 2,000 (36%) were called active. Roughly 18% stayed inconclusive and do not appear here. No stated cut-off is given here; in the data, active means normalized growth mostly below about 0.91 (no sharp cut-off); inconclusive means no clear call, values can overlap the other calls; inactive means mostly above about 0.92. The list shows a part of the results.

Assay: chemical genetic growth profiling, strain panel (AID 1159580);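 further: tested at 20 µM; growth read once vehicle control cultures reached saturation at 30 °C; 1 = growth at the plate median or of vehicle wells; lower values mean less growth of the strain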
Conditions: S. cerevisiae deletion strains, growth OD
[1] = locus YAL021C, strain ccr4, active compounds read low
[2] = locus YAL026C, strain drs2, active compounds read low
[3] = locus YAL030W, strain snc1, active compounds read low
[4] = locus YBL061C, strain skt5, active compounds read low
[5] = locus YBR009C, strain hhf1, active compounds read low
[6] = locus YBR023C, strain chs3, active compounds read low
[7] = locus YBR171W, strain sec66, active compounds read low
[8] = locus YBR231C, strain swc5, active compounds read low
[9] = locus YBR279W, strain paf1, active compounds read low
[10] = locus YCL011C, strain gbp2, active compounds read low
[11] = locus YCL016C, strain dcc1, active compounds read low
[12] = locus YCL069W, strain vba3, active compounds read low
[13] = locus YCR088W, strain abp1, active compounds read low
[14] = locus YDL005C, strain med2, active compounds read low
[15] = locus YDL040C, strain nat1, active compounds read low
[16] = locus YDR001C, strain nth1, active compounds read low
[17] = locus YDR069C, strain doa4, active compounds read low
[18] = locus YDR137W, strain rgp1, active compounds read low
[19] = locus YDR159W, strain sac3, active compounds read low
[20] = locus YDR297W, strain sur2, active compounds read low
[21] = locus YDR334W, strain swr1, active compounds read low
[22] = locus YDR335W, strain msn5, active compounds read low
[23] = locus YDR392W, strain spt3, active compounds read low
[24] = locus YEL003W, strain gim4, active compounds read low
[25] = locus YEL037C, strain rad23, active compounds read low
[26] = locus YEL061C, strain CIN8 (second series), active compounds read low
[27] = locus YER015W, strain faa2, active compounds read low
[28] = locus YER016W, strain bim1, active compounds read low
[29] = locus YER111C, strain swi4, active compounds read low
[30] = locus YER155C, strain BEM2 (second series), active compounds read low
[31] = locus YFR010W, strain ubp6, active compounds read low
[32] = locus YGL167C, strain pmr1, active compounds read low
[33] = locus YGL173C, strain kem1, active compounds read low
[34] = locus YGL227W, strain vid30, active compounds read low
[35] = locus YGL240W, strain doc1, active compounds read low
[36] = locus YGL253W, strain hxk2, active compounds read low
[37] = locus YHR013C, strain ard1, active compounds read low
[38] = locus YHR027C, strain rpn1, active compounds read low
[39] = locus YHR142W, strain chs7, active compounds read low
[40] = locus YJL092W, strain hpr5, active compounds read low
[41] = locus YJL095W, strain BCK1 (second series), active compounds read low
[42] = locus YJL115W, strain asf1, active compounds read low
[43] = locus YJL129C, strain trk1, active compounds read low
[44] = locus YJL154C, strain vps35, active compounds read low
[45] = locus YJL164C, strain tpk1, active compounds read low
[46] = locus YJL166W, strain qcr8, active compounds read low
[47] = locus YKL160W, strain elf1, active compounds read low
[48] = locus YKR026C, strain gcn3, active compounds read low
[49] = locus YKR091W, strain srl3, active compounds read low
[50] = locus YLL001W, strain dnm1, active compounds read low
[51] = locus YLL026W, active compounds read low
[52] = locus YLL041C, strain sdh2, active compounds read low
[53] = locus YLR027C, strain aat2, active compounds read low
[54] = locus YLR221C, strain rsa3, active compounds read low
[55] = locus YLR258W, strain gsy2, active compounds read low
[56] = locus YLR262C, strain YPT6 (second series), active compounds read low
[57] = locus YLR320W, strain mms22, active compounds read low
[58] = locus YLR342W, strain FKS1, active compounds read low
[59] = locus YLR357W, strain rsc2, active compounds read low
[60] = locus YLR370C, strain arc18, active compounds read low
[61] = locus YLR384C, strain iki3, active compounds read low
[62] = locus YML120C, strain ndi1, active compounds read low
[63] = locus YMR058W, strain fet3, active compounds read low
[64] = locus YMR125W, strain sto1, active compounds read low
[65] = locus YMR129W, active compounds read low
[66] = locus YMR205C, strain PFK2, active compounds read low
[67] = locus YMR231W, strain pep5, active compounds read low
[68] = locus YNL071W, strain lat1, active compounds read low
[69] = locus YNL209W, strain ssb2, active compounds read low
[70] = locus YNL248C, strain rpa49, active compounds read low
[71] = locus YNL322C, strain KRE1 (second series), active compounds read low
[72] = locus YNR049C, strain mso1, active compounds read low
[73] = locus YOR001W, strain rrp6, active compounds read low
[74] = locus YOR070C, strain gyp1, active compounds read low
[75] = locus YOR080W, strain dia2, active compounds read low
[76] = locus YOR083W, strain WHI5, active compounds read low
[77] = locus YOR106W, strain vam3, active compounds read low
[78] = locus YOR265W, strain rbl2, active compounds read low
[79] = locus YOR270C, strain vph1, active compounds read low
[80] = locus YOR290C, strain snf2, active compounds read low
[81] = locus YPL051W, strain arl3, active compounds read low
[82] = locus YPL078C, strain atp4, active compounds read low
[83] = locus YPL106C, strain sse1, active compounds read low
[84] = locus YPL240C, strain hsp82, active compounds read low

Measured: normalized growth

Cc1nc(N=Nc2ccc(C(=O)O)cc2)c(COP(=O)(O)O)c(C=O)c1O
inactive: locus YAL040C, strain CLN3, active compounds read low 0.978 | locus YCL061C, strain MRC1 (second series), active compounds read low 1.01 | locus YDR150W, strain NUM1, active compounds read low 1.02 | locus YDR363W, strain ESC2, active compounds read low 1 | locus YER002W, strain NOP16, active compounds read low 1.02 | locus YMR263W, strain SAP30, active compounds read low 1.01 | locus YMR307W, strain GAS1, active compounds read low 1.04 | locus YNL128W, strain TEP1, active compounds read low 0.99 | locus YNL175C, strain NOP13, active compounds read low 1.01 | locus YNL197C, strain WHI3, active compounds read low 1.01 | locus YNL224C, strain SQS1, active compounds read low 1.01 | locus YOR083W, strain WHI5 (second series), active compounds read low 1.03 | locus YPL055C, strain LGE1, active compounds read low 1.01 | locus YPL241C, strain CIN2, active compounds read low 1.01

COC(=O)C1=COC(OC2OC(CO)C(O)C(O)C2O)C2C(C)CC(=O)C12O (centres undefined)
inactive: [1] 0.942 | [2] 0.994 | [3] 0.975 | [4] 0.991 | [5] 0.944 | [6] 0.986 | [7] 0.983 | [8] 1.02 | [9] 0.995 | [10] 0.982 | [11] 0.978 | [12] 0.987 | [13] 1 | [14] 0.986 | [15] 0.994 | [16] 0.965 | [17] 0.985 | [18] 0.982 | [19] 1.03 | locus YDR195W, strain ref2 0.989 | [20] 0.993 | [21] 0.959 | [22] 0.994 | [23] 0.898 | [24] 0.989 | [25] 0.984 | [26] 0.984 | [27] 0.977 | [28] 0.985 | [29] 0.987 | [30] 1.01 | [31] 0.989 | [32] 0.966 | [33] 0.997 | [34] 0.991 | [35] 1.01 | [36] 1.01 | [37] 0.953 | [38] 0.967 | [39] 0.993 | [40] 0.983 | [41] 0.982 | [42] 0.972 | [43] 1 | [44] 0.978 | [45] 0.946 | [46] 0.975 | [47] 0.979 | [48] 0.986 | [49] 0.978 | [50] 1.01 | [51] 0.987 | [52] 0.98 | [53] 1.01 | [54] 1.03 | [55] 0.993 | [56] 0.984 | [57] 1.03 | [58] 0.999 | [59] 0.975 | [60] 1.01 | [61] 0.998 | [62] 0.955 | [63] 0.987 | [64] 0.937 | [65] 0.975 | [66] 0.945 | [67] 0.99 | [68] 0.974 | [69] 1 | [70] 1.03 | [71] 0.978 | [72] 0.971 | [73] 1.02 | [74] 0.996 | [75] 0.992 | [76] 0.98 | [77] 0.94 | [78] 0.999 | [79] 1.02 | [80] 0.927 | [81] 0.999 | [82] 0.954 | [83] 0.959 | [84] 0.986

COc1ccc(-c2cc(=O)c3c(O)cc(OC)c(OC)c3o2)c(OC)c1
inactive: [1] 0.977 | [2] 1.02 | [3] 1.02 | [4] 0.997 | [5] 0.964 | [6] 0.989 | [7] 1.04 | [8] 0.966 | [9] 1.01 | [10] 1.01 | [11] 1 | locus YCL061C, strain MRC1, active compounds read low 1.03 | [12] 1.04 | [13] 1.03 | [14] 1.02 | [15] 1.02 | [16] 1.04 | [17] 0.97 | [18] 0.943 | [19] 1.02 | locus YDR195W, strain ref2 1.07 | [20] 1.02 | [21] 1.05 | [22] 1.03 | [23] 0.846 | [24] 1.01 | [26] 1.04 | [27] 0.971 | [28] 1.02 | [29] 1.05 | [30] 0.956 | [31] 1 | [32] 0.998 | [33] 1.02 | [34] 1.04 | [35] 1.04 | [36] 1.01 | [37] 0.975 | [38] 0.985 | locus YHR030C, strain SLT2, active compounds read low 1.04 | locus YHR079C, strain IRE1, active compounds read low 1.03 | [39] 1 | [40] 1.04 | [41] 1.01 | locus YJL095W, strain BCK1, active compounds read low 0.967 | [42] 1.05 | [43] 1.02 | [44] 1.04 | [45] 0.95 | [46] 1 | locus YJL187C, strain SWE1, active compounds read low 1.02 | locus YJR066W, strain TOR1, active compounds read low 0.973 | [47] 0.993 | [48] 1.05 | [49] 1.03 | [50] 1.01 | [51] 1.02 | [52] 1.02 | [53] 0.996 | locus YLR113W, strain HOG1, active compounds read low 0.932 | [54] 0.966 | [55] 1.01 | [56] 0.907 | [57] 0.966 | [58] 0.997 | [59] 0.994 | [60] 1.03 | [61] 1.02 | [62] 1.02 | [63] 0.917 | [64] 1.05 | [65] 1.03 | [66] 1.01 | [67] 1.03 | [68] 1.02 | locus YNL183C, strain NPR1, active compounds read low 0.893 | [69] 0.937 | [70] 1.05 | [71] 1.04 | [72] 1.03 | [73] 1.01 | [74] 0.997 | [75] 1.04 | [76] 0.962 | [77] 0.944 | locus YOR231W, strain MKK1, active compounds read low 1.03 | [78] 1.01 | [79] 1.03 | [80] 0.961 | [81] 0.916 | [82] 1.03 | [83] 0.983 | [84] 1.02 | locus YPL256C, strain CLN2, active compounds read low 1.01
active: [25] 1.1 [resistant]
